Screens (PubChem BioAssay)
Wnt bcat act = Wnt/beta-catenin pathway activation | Wnt/beta-catenin reporter cell assay, activator, plate reader | activation, % at 9.35 µM | 300,000 tested, 1.2% active; in the data active = activation above about 30%, passing the limit was not always enough;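 note: 0% = neutral control wells and 100% = positive control wells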
PvdQ inh = P. aeruginosa PvdQ acylase inhibition; 340,000 tested, 0.063% active; purified PvdQ acylase, fluorescence plate reader; inhibition, % at 10 µM; in the data active = inhibition above about 30%, passing the limit was not always enough;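 note: 0% = vehicle neutral wells and 100% = reference inhibitor wells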
Glyco luc inh = blocks N-linked glycosylation in D54 reporter cells; AID 588692; D54 ERlucT glycosylation luciferase reporter, 24 h; percent of 100 nM tunicamycin response; 360,000 tested, 0.23% active; reporter increase, % at 12.5 µM;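 active = mean luciferase reporter signal, scaled so untreated is 0 and the glycosylation-blocking control 100, at or above a set limit in every replicate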;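 note: luciferase carries N-glycosylation sites so blocking glycosylation raises the light; 0% = median of neutral control wells and 100% = median of 100 nM tunicamycin wells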
Vif imaging = inhibitors of HIV Vif; HEK293T cells, Vif self-association by quenched fluorescence, imaging, 24 h; inhibition, % at 7.49 µM; 340,000 tested, 0.35% active; in the data active = inhibition above about 50%, passing the limit was not always enough
esBAF inh = SWI/SNF esBAF complex inhibition; mouse ES cells, Bmi1-luciferase knock-in reporter, 24 h; 100% = twice the neutral-well signal; 350,000 tested, 2% active; reporter increase, % at 12.5 µM; in the data active = activation above about 40%;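 note: 0% = median of the plate's neutral control wells and 100% = double that signal; a rise in the Bmi1 reporter signal indicates esBAF inhibition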
MITF TRPM1 HTS = activators of MITF-driven TRPM1 promoter activity in SK-MEL-5 cells. SK-MEL-5 TRPM1-promoter luciferase, 24 h; % of positive control, neutral wells = 0. activation, % at 12.5 µM. 300,000 tested, 0.75% active;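 active = mean activation of at least 80% with every replicate also reaching 80%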;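 note: 0% = neutral control wells and 100% = parthenolide positive control wells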
* marks the source's active call; other numbers are inactive results. Most compounds without a hit are left out; they make up all but 2.9% or so of the library.

How did Cc1csc(NC(=O)c2cnccn2)n1 do in these assays?
PvdQ inh: -10; Glyco luc inh: 1; Vif imaging: -2; esBAF inh: 22

What do the screens show for `COc1ccc(S(=O)(=O)Nc2ccc3c(c2)C(=O)N([C@@H](C)CO)C[C@H](C)[C@@H](CN(C)S(=O)(=O)c2ccc(C)cc2)O3)cc1`?
esBAF inh: -12

Results for COc1ccc2[nH]c(=O)c(CNc3ccccc3C)cc2c1 ?
Wnt bcat act: 39*; PvdQ inh: -6; Glyco luc inh: -3; Vif imaging: 2; MITF TRPM1 HTS: 16

Results for Cc1ccc(S(=O)(=O)Nc2ccc3c(c2)C(=O)N([C@H](C)CO)C[C@@H](C)[C@@H](CN(C)C(=O)Nc2c(C)noc2C)O3)cc1 ?
esBAF inh: -1

What do the screens show for `Cc1cc(=O)oc2cc(NC(=O)c3cccc(Br)c3)ccc12`?
Wnt bcat act: 5; PvdQ inh: -13; Glyco luc inh: -4; Vif imaging: -7; esBAF inh: 18; MITF TRPM1 HTS: 14

What do the screens show for `O=C(Nc1cccc(-c2nc3ccccc3[nH]2)c1)c1cccc(NC(=O)c2ccco2)c1`?
PvdQ inh: -10; Glyco luc inh: -17; Vif imaging: 72*; esBAF inh: 32; MITF TRPM1 HTS: -87

Results for CN(C)c1ccc(NC(=O)N2CCOCC2)cc1 ?
Wnt bcat act: 8; PvdQ inh: 5; Glyco luc inh: 2; Vif imaging: -4; esBAF inh: 55*; MITF TRPM1 HTS: 23

How did O=C(O)C[C@H]1C[C@H]2c3cc(NC(=O)Nc4ccc(F)cc4)ccc3O[C@H]2[C@H](CO)O1 do in these assays?
esBAF inh: -2

How did COc1ccc(F)cc1-c1cc(NC(C)=O)c2ncc(-c3cc(OC)c(OC)c(OC)c3)n2c1 do in these assays?
Wnt bcat act: -3; Glyco luc inh: 21; Vif imaging: 68*; esBAF inh: -11

Results for C=CC[C@@H](CC(=O)N(CCO)Cc1ccccc1)C(=O)N[C@H](COC(=O)[C@@H](CC=C)Cc1ccc(F)cc1)C(C)(C)C ?
Wnt bcat act: 1; PvdQ inh: 2; Glyco luc inh: -3; Vif imaging: 55*; esBAF inh: 6; MITF TRPM1 HTS: -5

How did C[C@H]1CN([C@@H](C)CO)C(=O)c2cccc(NC(=O)c3cnccn3)c2O[C@@H]1CN(C)Cc1ccc(-c2ccccc2)cc1 do in these assays?
esBAF inh: 2

What do the screens show for `CC1CCc2c(sc(NC(=O)/C=C/c3cccs3)c2C(=O)O)C1` (stereo not given)?
Wnt bcat act: 1; PvdQ inh: -21; Glyco luc inh: 1; Vif imaging: -3; esBAF inh: 53*; MITF TRPM1 HTS: 7

Results for O=C(/C=C/Nc1ccc(Oc2ccccc2Cl)cc1)c1ccco1 ?
Wnt bcat act: 18; PvdQ inh: -5; Glyco luc inh: -1; Vif imaging: 7; MITF TRPM1 HTS: 43

Results for COc1cc2sc3cc(NCCCN4CCOCC4)ccc3c(=O)c2cc1OC ?
Wnt bcat act: 14; PvdQ inh: -3; Glyco luc inh: 10; Vif imaging: 12; esBAF inh: 55*; MITF TRPM1 HTS: 38

What do the screens show for `O=C(NC(=S)Nc1ccccn1)c1ccc(-c2ccccc2)cc1`?
Wnt bcat act: -1; PvdQ inh: 3; Glyco luc inh: -12; Vif imaging: -3; MITF TRPM1 HTS: 117*

How did O=C(Nc1nccs1)c1ccc(Br)o1 do in these assays?
PvdQ inh: 3; Glyco luc inh: 1; Vif imaging: 14; esBAF inh: 24; MITF TRPM1 HTS: 24

What do the screens show for `Cc1cnc(NC(=O)CCNC(=O)c2ccccc2Cl)s1`?
Wnt bcat act: 46*; PvdQ inh: -9; Glyco luc inh: 2; Vif imaging: 16; esBAF inh: 10; MITF TRPM1 HTS: 1

What do the screens show for `COc1ccc(Nc2nc(-c3cccnc3)cs2)c(OC)c1`?
Wnt bcat act: 3; PvdQ inh: -5; Glyco luc inh: -2; Vif imaging: -5; esBAF inh: 57*; MITF TRPM1 HTS: 57

How did O=C(N/N=C/c1ccco1)Nc1ccccc1 do in these assays?
Wnt bcat act: 38*; PvdQ inh: 1; Glyco luc inh: -1; Vif imaging: -11; esBAF inh: 9; MITF TRPM1 HTS: 48
